Assay results: PubChem BioAssay (NCATS)
Results filed as inconclusive are left out. Unmarked numbers belong to inactive results. Activity calls are given as the source filed them. Calls come from the whole dose curve; as a rule, active = well fitted inhibition curve with a large enough effect; inconclusive = small, poorly fitted or top-dose-only effect; inactive = no such curve, though single readings can be large or run the other way.

Test: qHTS Screen of the MIPE 4.0 Collection Against Ewings Sarcoma (EW8) (AID 1259255); note: nearly all actives have a fitted effect of over 35% in size;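 for viability: 100% = DMSO-treated cells and 0% = medium-only wells without cells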
Details: EW8 Ewing sarcoma viability, CellTiter-Glo, 48 h; series mostly up to 45.8 µM; viability: at the top concentration
Method in brief: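 Compound titrations go onto adherent log-phase cells 4 h after seeding, incubate 48 h at 37C, then CellTiter-Glo luminescence reports viability relative to DMSO and cell-free controls.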
Potency is the fitted concentration of half-maximal effect.

Structure (SMILES) | Potency | viability
O=c1[nH]nc(OCCCc2ccc(Cl)cc2)c(NCc2cccnc2)c1Br | 13.2 µM (active) | 
CC[C@H]1OC(=O)[C@H](C)[C@@H](O[C@H]2C[C@@](C)(OC)[C@@H](O)[C@H](C)O2)[C@H](C)[C@@H](O[C@@H]2O[C@H](C)C[C@H](N(C)C)[C@H]2O)[C@](C)(O)C[C@H](C)C(=NOCOCCOC)[C@H](C)[C@@H](O)[C@]1(C)O |  | 101%
NC(N)=Nc1nc(CSCCC(N)=NS(N)(=O)=O)cs1 |  | 78.2%
COc1cc2nc(-c3cc(F)ccc3O)nc(N[C@@H]3CNC[C@@H]3C(C)(C)O)c2cc1OC | 23.5 µM (active) | 
Cc1[nH]c(C=C2C(=O)Nc3ccc(S(=O)(=O)N(C)c4cccc(Cl)c4)cc32)c(C)c1C(=O)N1CCN(C)CC1 | 26.4 µM (active) | 
C#CCN(C)CC1=Cc2ccccc2Oc2ccccc21 |  | 107%
Cc1ccccc1C(=O)c1ccc(Nc2ccc(Br)cc2N)cc1Cl | 23.5 µM (active) | 
CN(CC=CC#CC(C)(C)C)Cc1cccc2ccccc12 |  | 90.5%
CC(O)=C(C#N)C(=O)Nc1ccc(C(F)(F)F)cc1 | 20.9 µM (active) | 
CC(C)C[C@@H](C(=O)N[C@H](C(=O)OC1CCCC1)c1ccccc1)[C@H](O)C(=O)NO | 18.7 µM (active) | 
COc1c(C)c2c(c(O)c1CC=C(C)CCC(=O)O)C(=O)OC2 | 1.48 µM (active) | 
CC(C)CN(C[C@H](O)[C@H](Cc1ccccc1)NC(=O)O[C@H]1CCOC1)S(=O)(=O)c1ccc(N)cc1 | 18.7 µM (active) | 
COc1ccc(-c2nc3ccc(C4=NNC(=O)CC4C)cc3[nH]2)cc1 (stereo unspecified) |  | 103%
CCCCC(F)(F)[C@@]1(O)CC[C@H]2[C@H](CC(=O)[C@@H]2CCCCCCC(=O)O)O1 | 3.32 µM (active) | 
CC1(C)[C@H]2CC[C@]3(C)[C@@H](C(=O)C=C4[C@@H]5C[C@@](C)(C(=O)O)CC[C@]5(C)CC[C@]43C)[C@@]2(C)CC[C@@H]1O |  | 110%
O=c1[nH]c(=O)n([C@H]2C[C@@H](O)[C@@H](CO)O2)cc1C(F)(F)F | 3.32 µM (active) | 
Nc1ncnc2c1ncn2[C@@H]1O[C@H](CO)[C@@H](O)[C@@H]1O | 5.26 µM (active) | 
CC(NCCc1ccc(O)cc1)C(O)c1ccc(O)cc1 (stereo unspecified) |  | 114%

Structure (SMILES) | Potency | viability
NC(=O)c1ncn([C@@H]2O[C@H](CO)[C@@H](O)[C@@H]2O)n1 |  | 119%
O=C(c1ccc(C(=O)N2CCC(N3CCCC3)CC2)c(Nc2ccccc2)c1)N1CCC(N2CCCC2)CC1 | 6.62 µM (active) | 
C[C@@H]1[C@H](O)[C@@H](C)C=CC=CC=CC=CC=CC=CC=C[C@H](O[C@@H]2O[C@H](C)[C@H](O)[C@H](N)[C@@H]2O)C[C@@H]2O[C@](O)(C[C@@H](O)C[C@@H](O)[C@H](O)CC[C@@H](O)C[C@@H](O)CC(=O)O[C@H]1C)C[C@H](O)[C@@H]2C(=O)O | 1.18 µM (active) | 
NS(=O)(=O)c1cc(Cl)c(Cl)c(S(N)(=O)=O)c1 |  | 106%
COc1cc(Cl)cn2c(-c3cccc(NC4CNC4)n3)cnc12 |  | 81.6%
CN1CCc2c(n(Cc3ccc(C(=O)NO)cc3)c3ccccc23)C1 | 16.6 µM (active) | 
CC(C)C[C@@H](N)[C@H](O)C(=O)N[C@H](C(=O)N[C@H](C(=O)N[C@@H](CC(=O)O)C(=O)O)C(C)C)C(C)C |  | 108%
CC1(C)C(N(O)C(=O)Nc2ccc(Cl)cc2)N(c2ccc(Cl)cc2)C(=O)N1CC(=O)NN=CC=Cc1ccc([N+](=O)[O-])o1 (stereo unspecified) | 14.8 µM (active) | 
Cc1cc(NC(=O)Nc2ccc(N(C)C)cc2)c2cc(F)cc(F)c2n1 | 26.4 µM (active) | 
CCNC(=O)Nc1ccc(Oc2ncnc(N)c2C=NOC)cc1Cl | 8.33 µM (active) | 
C=C1c2cccc(O)c2C(O)=C2C(=O)[C@@]3(O)C(O)=C(C(N)=O)C(=O)[C@@H](N(C)C)[C@@H]3[C@@H](O)[C@H]12 | 23.5 µM (active) | 
CCCC1OC2C[C@@H]3[C@H]4CCC5=CC(=O)C=C[C@]5(C)[C@H]4C(O)C[C@]3(C)[C@]2(C(=O)CO)O1 (stereo partly specified) | 18.7 µM (active) | 
O=C(O)C1=CC(O)C(O)[C@H](O)C1 (stereo partly specified) |  | 123%
CCCCCCCCCCCCCC(=O)N[C@H](CO)[C@H](O)c1ccc([N+](=O)[O-])cc1 |  | 104%
Cc1cc2nc3c(=O)[nH]c(=O)nc-3n(CC(O)C(O)C(O)CO)c2cc1C (stereo unspecified) |  | 120%
N#Cc1c(N(CC(=O)O)CC(=O)O)sc(C(=O)O)c1CC(=O)O |  | 109%
O=C(O)CCNc1cc(N2CCc3ccccc3CC2)nc(-c2ccccn2)n1 |  | 122%
CN1CCN(c2ncc(-c3cc(Cl)cc(Cl)c3Cl)c(N)n2)CC1 |  | 105%
